Molecules are shown by their SMILES. Inconclusive results are not listed. Values without a mark were called inactive. Calls of active or inactive are those of the source. Calls follow the shape of the dose curve; as a rule, active = well fitted inhibition curve with a large enough effect; inconclusive = small, poorly fitted or top-dose-only effect, or effect the other way; inactive = flat fitted curve, though single readings scatter.
% is scaled to controls: 0 for no effect and ±100 for the full control effect; potency is read from the fitted curve at half-maximal effect.

The target in the assay is Ubiquitin carboxyl-terminal hydrolase 2 (Homo sapiens) (UniProt O75604). Briefly: Ub-rhodamine 110 based assay for inhibitors Ubiquitin-specific Protease USP2a. Also: nearly all actives have a fitted effect of over 50% in size. Particulars: USP2a Ub-rhodamine110 cleavage, fluorescence; series mostly up to 38.3 µM; activity change, negative = inhibition: at the top concentration. In outline: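 5 nM USP2a preincubated with compounds for 30 min at RT in 20 mM Tris-HCl pH 8.0, 2 mM CaCl2, 2 mM beta-mercaptoethanol, 0.05% CHAPS. Cleavage of 150 nM Ub-rhodamine 110 read kinetically (Ex 485/Em 531) for 7 min.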
Ubiquitin carboxyl-terminal hydrolase 2 (Homo sapiens), sequence (O75604 whole entry, looked up): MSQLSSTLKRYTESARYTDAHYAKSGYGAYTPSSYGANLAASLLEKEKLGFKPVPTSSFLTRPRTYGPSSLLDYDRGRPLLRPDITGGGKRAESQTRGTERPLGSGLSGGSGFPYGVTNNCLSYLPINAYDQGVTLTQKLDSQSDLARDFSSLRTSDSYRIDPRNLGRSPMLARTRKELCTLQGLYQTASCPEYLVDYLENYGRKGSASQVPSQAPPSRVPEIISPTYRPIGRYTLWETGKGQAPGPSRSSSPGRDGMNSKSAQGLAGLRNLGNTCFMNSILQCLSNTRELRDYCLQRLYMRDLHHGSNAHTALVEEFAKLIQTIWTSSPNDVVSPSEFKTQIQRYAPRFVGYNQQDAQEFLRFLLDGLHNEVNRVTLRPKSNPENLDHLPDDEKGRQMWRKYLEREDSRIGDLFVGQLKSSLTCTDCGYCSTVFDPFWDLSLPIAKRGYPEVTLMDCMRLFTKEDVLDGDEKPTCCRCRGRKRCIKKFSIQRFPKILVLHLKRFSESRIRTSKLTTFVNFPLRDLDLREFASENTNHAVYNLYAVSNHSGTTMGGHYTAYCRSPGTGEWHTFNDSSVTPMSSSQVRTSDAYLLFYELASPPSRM
Consider `C[C@](N)(Cc1ccc(O)c(O)c1)C(=O)O`, for which the “activity change, negative = inhibition” value was -6.04%.
On the same count and under the same terms, for `COC(=O)c1ccc(CSc2ncnc3ccccc23)o1` the value was -6.12%; for `O=[N+]([O-])c1c(NCCO)cc(N2CCN(Cc3ccc4c(c3)OCO4)CC2)c2nonc12`, 2.52%.
With `NC(=O)c1c(NC(=O)CSc2nnc(-c3ccco3)n2-c2ccccc2)sc2c1CCC2`, the Potency is 5.01 µM (active).
Turning to `CC(C)n1c(/C=C/[C@H](O)C[C@H](O)CC(=O)O)c(-c2ccc(F)cc2)c2ccccc21`, the “activity change, negative = inhibition” value is -10.4%.
In the case of `O=C(CNC(=O)c1ccco1)Nc1ccc(S(=O)(=O)N2CCCC2)cc1`, the “activity change, negative = inhibition” value is -14.1%.
For `CN1CCN(CCCCOc2ccc(F)cc2)CC1`, the “activity change, negative = inhibition” value is -2.66%.
For `O=C1NC(=Nc2ccccc2)S/C1=C\C=C\c1ccco1`, the Potency is 5.62 µM (active).
Turning to `CN(C)S(=O)(=O)c1ccc(C(=O)NCCN=C2NS(=O)(=O)c3ccccc32)cc1`, the “activity change, negative = inhibition” value is -8.45%.
For the compound `CCC/C(O)=C1\C(=O)CC(C)(C)CC1=Nc1ccc(OC)cc1OC`, the “activity change, negative = inhibition” value was -10.9%.
With `Cn1nnnc1Sc1ncnc2scc(-c3ccc4c(c3)OCO4)c12`, the “activity change, negative = inhibition” value is -18.2%.
On to `O=C(N/N=C/c1ccc(-c2ccc(Cl)c(C(=O)O)c2)o1)c1cc2c(ccc3ccccc32)o1`, for which the Potency is 10 µM (active).
With `COc1ccc(/C=N/NC(=O)c2nn(-c3ccccc3)c(=O)c3c(N)scc23)cc1`, the Potency was 10 µM (active).
As for `Cc1ccc(O)c(CC(C)C)n1`, the “activity change, negative = inhibition” value is -3.99%.
Take `CN(C)CCCN1C(=O)C(=O)/C(=C(/O)c2ccncc2)C1c1cccnc1` (centres undefined): the “activity change, negative = inhibition” value was -1.84%.
For the compound `COc1ccc(S(=O)(=O)NCCSCc2ccco2)cc1OC`, the Potency is 10 µM (active).
On the same count and under the same terms, for `CC1(C)Cc2c(C#N)c(N3CCN(C(=O)c4ccco4)CC3)nc(-c3ccco3)c2CS1` the value was 8.91 µM (active).
Consider `O=C(O)C1CCN1C1CCCCC1` (centres undefined), for which the “activity change, negative = inhibition” value was -9.55%.
In the case of `COc1cc(/C=C/c2cc[n+](C)cc2)ccc1OCC(=O)Nc1ccc(Cl)c(Cl)c1`, the “activity change, negative = inhibition” value was -14.5%.
`O=C(Cc1ccc(S(=O)(=O)N2CCOCC2)s1)Nc1nc2c(s1)CCCC2`: the Potency was 6.31 µM (active).
With `CCN(CC)CCNc1nc(-c2ccccc2)c2c(c1C#N)CC(C)(C)OC2`, the “activity change, negative = inhibition” value is -1.63%.
`COc1ccc(/C=N\NC(=O)c2cc(O)c(O)c(O)c2)cc1COc1ccc(C(=O)OCC(C)C)cc1`: the Potency is 2.82 µM (active).
For `O=C(O)CN1C(=O)/C(=C\c2ccccc2OCc2ccc(Cl)cc2Cl)SC1=S`, the Potency was 10 µM (active).
Consider `CCn1nc(C(=O)N[C@@H](CCSC)c2nc3ccccc3[nH]2)c2ccccc2c1=O`, for which the “activity change, negative = inhibition” value was -8.19%.
As for `COC(=O)c1nnn(-c2nonc2N)c1CSc1ccccn1`, the “activity change, negative = inhibition” value was -6.42%.
Still for that read-out and setting: for `O=C(NCCOC(=O)c1ccccc1C(=O)OCCNC(=O)c1cccnc1)c1cccnc1` the value was -1.61%; for `COc1ccccc1C1NC(c2ccccc2OC)C(C)C(=O)C1C` (centres undefined), 5.06%.
Still for that read-out and setting: for `COCCNCC(=O)N1CCCCCC1` the value was -3.07%.
Consider `CCCc1cc(=O)oc2cc(C)c(CN3CCCC3)c(O)c12`, for which the Potency was 10 µM (active).
As for `CC(C)(C)C1CCC(=NNC(=O)CN(c2ccccc2)S(C)(=O)=O)CC1` (centres undefined), the “activity change, negative = inhibition” value was -13.3%.
Consider `O=C(CSc1ncn[nH]1)Nc1ccc(Br)cc1F`, for which the “activity change, negative = inhibition” value is 2.25%.
With `O=[N+]([O-])c1cc(-c2nnc(Nc3ccccc3)c3ccccc23)ccc1N1CCOCC1`, the “activity change, negative = inhibition” value was -28.6%.
For the compound `CN(CC(=O)Nc1cccc2ccccc12)C(=O)c1ccc(NC(=O)CC#N)cc1`, the Potency is 11.2 µM (active).
In the case of `O=C(Nc1nnc(SCCC2OCCO2)s1)C1CC(=O)N(c2ccc(F)cc2)C1` (centres undefined), the Potency is 7.94 µM (active).
With `COc1ccc(C(=O)C[N+]2(C)CCOCC2)cc1`, the “activity change, negative = inhibition” value is -0.2%.
Same read-out and setting: the same measure for `Oc1ccccc1/C=N/Nc1ncc(Br)cn1`: 1.75%; for `Cc1cc2c(c(=O)n1CC1CCCO1)C(c1ccco1)C(C#N)=C(N)O2` (centres undefined): 0.369%; for `Cc1ccc(C(=O)c2coc3c2C(=O)C(=O)c2ccccc2-3)cc1`: -29.4%.
With `CCN(CC)S(=O)(=O)c1ccc(Cl)c(NC(=O)COC(=O)c2c(C)noc2C)c1`, the “activity change, negative = inhibition” value is -7.34%.

The values above are taken from PubChem BioAssay AID493170 (National Center for Advancing Translational Sciences (NCATS), 2011).
